Test [1] is described as follows: ATG_E_Box_CIS: Attagene CIS-FACTORIAL HepG2 Assay for human Enhancer Box (E-box) (AID 2282936). Particulars: HepG2 E-box cis-reporter transcription, actives raise or lower the signal. The essentials:
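Fluorescent reporter fragments separated by capillary electrophoresis gave the signal; mRNA came from HepG2 cells transfected with cis-element reporters and treated 24 h. Curves fitted bidirectionally relative to DMSO controls.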

The nature of test [2]: ATG_M_61_CIS: Attagene CIS-FACTORIAL HepG2 Assay for M61 Transcription Factor (Internal Marker) (AID 2282937). Particulars: HepG2 Attagene CIS-FACTORIAL M61 internal marker reporter; actives raise or lower the signal. Summed up: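 Readout is reporter mRNA by RT-PCR, fluorescent primer extension and capillary electrophoresis, with gain or loss fitted relative to DMSO. Transfected HepG2 cells carrying endogenous-TF-driven cis reporters were exposed to chemicals for 24 hours.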

Test [3] can be described thus: ATG_EGR_CIS: Attagene CIS-FACTORIAL HepG2 Assay for human Early Growth Response 1 (EGR1) (AID 2282938). To be noted: HepG2 Attagene CIS-FACTORIAL EGR reporter mRNA; actives raise or lower the signal. The essentials: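 After 24 h compound exposure, RNA from reporter-transfected HepG2 cells was reverse-transcribed, PCR-amplified, fluorescently labelled and resolved by capillary electrophoresis. EGR1 reporter transcript changes, up or down, were fitted against DMSO, reflecting endogenous transcription-factor activity.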

Test [4] can be described thus: ATG_M_19_CIS: Attagene CIS-FACTORIAL HepG2 Assay for M19 Transcription Factor (Internal Marker) (AID 2282939). Particulars: HepG2 Attagene CIS-FACTORIAL M19 internal marker reporter; actives raise or lower the signal. Summed up: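 HepG2, MRTU transient transfection, 24 h dosing. Total RNA → RT-PCR → 6-FAM primer extension → HpaI digest → CE fluorescence. Bidirectional curve fit, DMSO negative control.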

Test [5] can be described thus: ATG_ERE_CIS: Attagene CIS-FACTORIAL HepG2 Assay for Estrogen Response Element (ERE) (AID 2282940). To be noted: HepG2 ERE cis-reporter, Attagene RNA transcript; actives raise or lower the signal. The essentials:
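After a 24 h chemical treatment, RNA from reporter-transfected HepG2 cells is reverse-transcribed, PCR-amplified and fluorescently labelled. Fragments separated by capillary electrophoresis give reporter signal; DMSO serves as negative control.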

The nature of test [6]: ATG_Ets_CIS: Attagene CIS-FACTORIAL HepG2 Assay for human Erythroblast Transformation Specific (ETS) (AID 2282941). Particulars: HepG2 ETS cis-reporter transcription, actives raise or lower the signal. The essentials: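 Bidirectional fit versus DMSO of reporter mRNA signal, detected by RT-PCR and capillary electrophoresis in HepG2 cells transiently transfected with cis-element reporters and dosed 24 h.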

The target in test [7] is Hepatocyte nuclear factor 3-beta (Homo sapiens) (UniProt Q9Y261). Briefly: ATG_FoxA2_CIS: Attagene CIS-FACTORIAL HepG2 Assay for human Forkhead box A2 (FOXA2) (AID 2282942). Particulars: HepG2 cis-reporter transcription factor activity, 24 h; actives raise or lower the signal. Summed up:
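Endogenous transcription factor activity is captured via cis-element-driven reporter transcripts in transfected HepG2. Total RNA taken at 24 h post-dosing; labelled RT-PCR products resolved by capillary electrophoresis. Gain or loss fitted versus DMSO.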

The nature of test [8]: ATG_FoxO_CIS: Attagene CIS-FACTORIAL HepG2 Assay for human Forkhead box O (FoxO) (AID 2282943). Particulars: HepG2 Attagene cis-reporter, FoxO element, mRNA; actives raise or lower the signal. Summed up: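 HepG2, transient MRTU transfection (cis element, endogenous TFs). Dose 24 h. TriZol RNA → oligo(dT) RT → PCR → 6-FAM primer extension → HpaI cut → CE. Gain/loss vs DMSO.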

Test [9] can be described thus: ATG_GATA_CIS: Attagene CIS-FACTORIAL HepG2 Assay for human GATA Binding Protein (AID 2282944). Particulars: HepG2 GATA cis-element reporter, Attagene multiplex mRNA; actives raise or lower the signal. Summed up:
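Cells: HepG2, transiently transfected with cis-regulated reporter transcription units. Exposure: 24 h. Detection: RT-PCR plus capillary electrophoresis of FAM-labeled fragments. Analysis: bidirectional, DMSO as baseline.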

The nature of test [10]: ATG_GLI_CIS: Attagene CIS-FACTORIAL HepG2 Assay for human Zinc Finger Protein GLI1 (AID 2282945). Particulars: HepG2, Attagene cis-factorial reporter mRNA, GLI element; actives raise or lower the signal. Summed up:
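Bidirectional curve fits relative to DMSO, using reporter mRNA levels from RT-PCR plus capillary electrophoresis. Cells were HepG2 transiently carrying cis-regulated reporter constructs, harvested 24 h after dosing.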

Test [11] has as its target Bile acid receptor (Homo sapiens) (UniProt Q96RI1). Briefly: ATG_IR1_CIS: Attagene CIS-FACTORIAL HepG2 Assay for human Nuclear Receptor Subfamily 1 Group H Member 4 (NR1H4), IR1 submotif (AID 2282946). Particulars: IR1 reporter transcription, actives raise or lower the signal. Summed up: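 HepG2 cells transiently transfected with multiplexed cis-element reporter units read endogenous transcription factor activity. After 24 h compound exposure, reporter mRNA was quantified by RT-PCR, fluorescent labelling, HpaI digestion and capillary electrophoresis; bidirectional fitting versus DMSO baseline.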

The nature of test [12]: ATG_GRE_CIS: Attagene CIS-FACTORIAL HepG2 Assay for human Glucocorticoid Response Elements (GRE) (AID 2282947). To be noted: HepG2 GRE cis-reporter, Attagene multiplex mRNA; actives raise or lower the signal. The essentials:
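Multiplexed cis-reporter mRNA induction, HepG2, 24 h post-dose. RT-PCR, FAM-labelled, HpaI-digested amplicons by CE. Bidirectional fit vs DMSO.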

Test [13] in a line: ATG_M_32_CIS: Attagene CIS-FACTORIAL HepG2 Assay for M32 Transcription Factor (Internal Marker) (AID 2282949).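 Further: background control marker of the multiplexed CIS panel rather than a real target.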 To be noted: HepG2 Attagene cis-factorial M32 reporter, mRNA; actives raise or lower the signal. The essentials: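 Using DMSO as baseline, bidirectional curve fits were applied to reporter mRNA signals. These came from transiently transfected HepG2 cells exposed for 24 h, with RNA analysed by RT-PCR, FAM primer extension, HpaI digestion and CE.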

Test [14] is described as follows: ATG_M_06_CIS: Attagene CIS-FACTORIAL HepG2 Assay for M06 Transcription Factor (Internal Marker) (AID 2282950). To be noted: HepG2 Attagene CIS-FACTORIAL M06 internal marker reporter; actives raise or lower the signal. Summed up: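 Measured 24 h post-dosing in transiently transfected HepG2 cells, this internal-marker endpoint reports reporter mRNA via RT-PCR with fluorescent primer extension and capillary electrophoresis. DMSO served as negative control and baseline for bidirectional fitting.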

Test [15] concerns the target Hypoxia-inducible factor 1-alpha (Homo sapiens) (UniProt Q16665). Description: ATG_HIF1a_CIS: Attagene CIS-FACTORIAL HepG2 Assay for human Hypoxia Inducible Factor 1 (HIF1A) (AID 2282951). To be noted: HepG2 Attagene cis-factorial HIF1a reporter transcription; actives raise or lower the signal. Summed up: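 Activity is fitted in both directions relative to DMSO. Reporter transcripts are read by RT-PCR, fluorescent primer extension and capillary electrophoresis after 24 h chemical treatment. The cells are HepG2 carrying transiently transfected cis-element-driven reporter units responding to endogenous factors.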

The target of test [16] is Hepatocyte nuclear factor 6 (Homo sapiens) (UniProt Q9UBC0). Description: ATG_HNF6_CIS: Attagene CIS-FACTORIAL HepG2 Assay for human Hepatocyte Nuclear Factor 6 (HNF6) (AID 2282952). Particulars: HepG2 Attagene cis-factorial HNF6 reporter transcription; actives raise or lower the signal. The essentials:
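Twenty-four-hour chemical treatment of reporter-transfected HepG2 cells precedes RNA isolation, DNase-treated reverse transcription and PCR of reporter sequences. Labelled fragments are sized by capillary electrophoresis and fitted bidirectionally versus DMSO.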

Test [17] addresses Heat shock factor protein 1 (Homo sapiens) (UniProt Q00613). Description: ATG_HSE_CIS: Attagene CIS-FACTORIAL HepG2 Assay for human Heat Shock Transcription Factor 1 (HSE) (AID 2282953). To be noted: HepG2 HSE cis-reporter, Attagene RNA transcription; actives raise or lower the signal. The essentials:
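Reporter mRNA induction in HepG2 is measured 24 h after dosing, using transiently transfected multiplexed cis-regulated reporter units. Signal comes from capillary electrophoresis of labelled RT-PCR products, with DMSO as negative control.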

The nature of test [18]: ATG_MRE_CIS: Attagene CIS-FACTORIAL HepG2 Assay for human Metal Responsive Element (MRE) (AID 2282954). Particulars: HepG2 MRE cis-reporter transcription, Attagene multiplex; actives raise or lower the signal. Summed up:
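Multiplexed cis-reporter assay in human HepG2 liver cells, 24 h incubation with test chemical. Reporter transcripts measured by RT-PCR and capillary electrophoresis; values from bidirectional curve fitting versus DMSO.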

Test [19] in a line: ATG_PBREM_CIS: Attagene CIS-FACTORIAL HepG2 Assay for human Phenobarbital-responsive Enhancer Module (PBREM) (AID 2282955). Particulars: HepG2 PBREM cis-reporter, Attagene multiplexed transcription; actives raise or lower the signal. Summed up: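 Endogenous transcription factor activity was read from reporter transcripts in transiently transfected human HepG2 liver cells after 24 h dosing. RT-PCR products were fluorescently labelled, HpaI-cut and sized by capillary electrophoresis; activity fitted bidirectionally against DMSO baseline.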

Test [20] can be described thus: ATG_ISRE_CIS: Attagene CIS-FACTORIAL HepG2 Assay for human Interferon Regulatory Factor 1 (IRF1) binding to an Interferon-Stimulated Response Element (ISRE) (AID 2282948). To be noted: HepG2 ISRE cis-reporter (Attagene), mRNA transcription readout; actives raise or lower the signal. Summed up: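 Uses HepG2 liver cells transfected with cis-regulated reporters and measures mRNA 24 h post-dosing through RT-PCR, primer-extension labelling and capillary electrophoresis, with DMSO as negative control.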

This is an account of results in PubChem BioAssay (EPA / NIEHS).

Active and inactive are the calls of the source. How the source made its calls: active means hit-call score of the fitted dose curve at least 0.9, where 1 is the maximum; inactive means score below 0.9.

Chain of Heat shock factor protein 1 (Homo sapiens) (Q00613 whole entry, looked up): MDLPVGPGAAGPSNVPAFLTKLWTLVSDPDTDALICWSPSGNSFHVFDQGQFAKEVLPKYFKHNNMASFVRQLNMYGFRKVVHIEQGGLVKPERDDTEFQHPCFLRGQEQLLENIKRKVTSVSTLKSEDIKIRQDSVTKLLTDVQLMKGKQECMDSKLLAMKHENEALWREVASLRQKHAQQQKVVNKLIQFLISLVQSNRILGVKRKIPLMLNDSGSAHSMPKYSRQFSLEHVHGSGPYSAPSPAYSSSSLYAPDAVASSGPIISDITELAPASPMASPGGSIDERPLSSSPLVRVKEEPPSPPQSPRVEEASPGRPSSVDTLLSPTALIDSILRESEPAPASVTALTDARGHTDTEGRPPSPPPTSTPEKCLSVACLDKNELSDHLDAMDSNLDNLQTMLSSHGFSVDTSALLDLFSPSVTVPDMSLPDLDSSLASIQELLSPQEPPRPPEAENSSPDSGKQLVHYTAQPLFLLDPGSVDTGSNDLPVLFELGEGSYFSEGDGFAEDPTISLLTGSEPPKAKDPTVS
Chain of Hepatocyte nuclear factor 6 (Homo sapiens) (Q9UBC0 whole entry, looked up, the tested form may be a part): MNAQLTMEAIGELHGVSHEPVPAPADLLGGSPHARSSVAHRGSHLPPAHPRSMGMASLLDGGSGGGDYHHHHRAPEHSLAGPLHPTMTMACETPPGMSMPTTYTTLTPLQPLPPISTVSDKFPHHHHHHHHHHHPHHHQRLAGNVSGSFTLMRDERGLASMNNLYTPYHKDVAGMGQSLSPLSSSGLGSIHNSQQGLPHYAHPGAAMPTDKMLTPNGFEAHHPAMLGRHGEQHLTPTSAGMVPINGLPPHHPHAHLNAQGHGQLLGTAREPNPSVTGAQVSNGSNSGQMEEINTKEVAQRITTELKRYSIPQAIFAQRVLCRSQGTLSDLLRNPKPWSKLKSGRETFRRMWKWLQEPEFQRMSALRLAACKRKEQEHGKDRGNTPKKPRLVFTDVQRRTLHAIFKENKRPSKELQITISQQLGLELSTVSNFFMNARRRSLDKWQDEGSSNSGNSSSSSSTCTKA
Chain of Hepatocyte nuclear factor 3-beta (Homo sapiens) (Q9Y261 whole entry, looked up): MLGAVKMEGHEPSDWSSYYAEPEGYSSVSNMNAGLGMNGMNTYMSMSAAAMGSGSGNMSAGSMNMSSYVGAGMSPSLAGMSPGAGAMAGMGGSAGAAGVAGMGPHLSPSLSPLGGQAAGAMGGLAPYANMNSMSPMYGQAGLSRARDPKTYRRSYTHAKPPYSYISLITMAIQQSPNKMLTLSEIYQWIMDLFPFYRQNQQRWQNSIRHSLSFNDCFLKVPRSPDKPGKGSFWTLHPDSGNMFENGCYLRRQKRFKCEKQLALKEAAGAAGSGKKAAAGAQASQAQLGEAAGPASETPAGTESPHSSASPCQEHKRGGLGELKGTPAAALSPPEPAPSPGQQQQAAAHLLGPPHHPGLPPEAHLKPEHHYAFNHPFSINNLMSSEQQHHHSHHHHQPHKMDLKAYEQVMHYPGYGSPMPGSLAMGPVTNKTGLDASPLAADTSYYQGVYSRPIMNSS
Chain of Hypoxia-inducible factor 1-alpha (Homo sapiens) (Q16665 whole entry, looked up): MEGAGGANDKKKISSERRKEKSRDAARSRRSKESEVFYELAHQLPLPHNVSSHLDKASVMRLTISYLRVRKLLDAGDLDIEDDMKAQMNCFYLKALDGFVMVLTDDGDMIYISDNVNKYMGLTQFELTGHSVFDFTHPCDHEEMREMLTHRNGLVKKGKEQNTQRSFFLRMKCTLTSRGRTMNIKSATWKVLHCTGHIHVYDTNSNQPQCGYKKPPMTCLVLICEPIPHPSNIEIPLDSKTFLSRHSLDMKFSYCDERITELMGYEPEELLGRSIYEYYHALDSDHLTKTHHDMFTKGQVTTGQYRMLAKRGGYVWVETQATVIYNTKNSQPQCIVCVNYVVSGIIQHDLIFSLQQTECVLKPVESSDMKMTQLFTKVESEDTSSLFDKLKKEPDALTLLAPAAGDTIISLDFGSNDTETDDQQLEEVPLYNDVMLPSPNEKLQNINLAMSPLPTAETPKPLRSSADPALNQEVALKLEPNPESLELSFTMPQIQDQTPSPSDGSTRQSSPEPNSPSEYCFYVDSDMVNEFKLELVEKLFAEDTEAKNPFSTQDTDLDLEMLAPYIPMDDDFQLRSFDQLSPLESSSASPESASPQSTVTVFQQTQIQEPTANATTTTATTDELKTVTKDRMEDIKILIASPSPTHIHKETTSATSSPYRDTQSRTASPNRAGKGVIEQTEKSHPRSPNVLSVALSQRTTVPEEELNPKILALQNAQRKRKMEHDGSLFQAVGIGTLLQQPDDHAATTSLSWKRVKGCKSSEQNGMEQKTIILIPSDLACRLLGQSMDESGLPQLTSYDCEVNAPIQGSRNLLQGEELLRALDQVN
Chain of Bile acid receptor (Homo sapiens) (Q96RI1 whole entry, looked up): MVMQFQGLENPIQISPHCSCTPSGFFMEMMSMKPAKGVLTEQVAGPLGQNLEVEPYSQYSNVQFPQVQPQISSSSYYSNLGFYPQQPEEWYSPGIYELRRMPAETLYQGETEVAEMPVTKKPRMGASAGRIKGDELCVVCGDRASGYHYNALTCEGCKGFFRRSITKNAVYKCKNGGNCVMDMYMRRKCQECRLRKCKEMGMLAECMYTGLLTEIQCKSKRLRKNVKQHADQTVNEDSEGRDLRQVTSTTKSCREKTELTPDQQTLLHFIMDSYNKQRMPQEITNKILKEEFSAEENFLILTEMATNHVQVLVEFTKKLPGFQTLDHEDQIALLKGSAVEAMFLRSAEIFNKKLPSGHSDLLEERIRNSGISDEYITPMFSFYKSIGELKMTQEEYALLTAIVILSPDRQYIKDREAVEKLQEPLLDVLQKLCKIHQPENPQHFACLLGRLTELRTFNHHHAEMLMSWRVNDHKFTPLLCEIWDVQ

What is called AC50 is the midpoint of the concentration-response curve, whichever way the signal moves. `COc1ccc2sc(C(=O)Nc3nnn[nH]3)c(OC(C)C)c2c1`: the outcome in [1], in [2], in test [4], in [6], in test [7] and in test [8] was inactive. Moreover, the result in test [9], in test [10], in test [12], in test [13], in [14] and in test [16] was inactive. Moreover, the outcome in [17] and in test [19] was inactive. In addition, the concentration at half-maximal activity (AC50) in test [3] was 146 µM (active); in test [5], 25.7 µM (active); in [11], 67.6 µM (active); in test [15], 149 µM (active); in test [18] it was 91.1 µM (active).

On to `COC(=O)CC(=O)OC`, for which the result in [1], in [2], in [3], in test [4], in test [5] and in test [6] was inactive. Besides, the result in [7], in test [8], in [9], in test [10], in [12] and in test [20] was inactive. Moreover, the compound was classed as inactive in test [13], in [15], in test [16], in [17], in test [18] and in test [19].

Regarding `COc1ccc(/C=C/S(=O)(=O)NC(=O)c2ccc(C)cc2Cl)cc1`, the result in [1], in test [2], in test [3], in [4], in test [6] and in test [7] was inactive. Moreover, the compound was called inactive in test [8], in test [9], in test [10], in [11], in test [12] and in [20]. Also, the call in test [13], in test [14], in test [15], in test [16], in test [17] and in [18] was inactive.
